In PubChem BioAssay AID876 (University of Pittsburgh Molecular Library Screening Center, 2007):
This is one part of the list. Values without a mark were called inactive. How the calls were made is not given here.

Experiment: H2O2 production by redox-active compounds – biochemical, artefact control for Plk1 PBD inhibitor project, dose response (AID 876)
Conditions: redox cycling H2O2 generation, DTT, counter-screen

Compound	EC50
CC1(C)CC(=O)C=C(NCc2ccncc2)C1	> 50 µM
COc1ccc(Nc2oc(-c3ccccc3Cl)nc2C#N)cc1	> 50 µM
Oc1ccc2ccc3cccc[n+]3c2c1	> 50 µM
CCOC(=O)c1cc2n(c1N)-c1ccccc1C2=O	> 50 µM
O=C(NCCc1ccccc1)/C(=C\c1ccc([N+](=O)[O-])cc1)NC(=O)c1ccccc1	> 50 µM
